Screens: PubChem BioAssay, Broad Institute
MITF inhib: blocks MITF activity; TRPM1 promoter luciferase, luminescence, 24 h; inhibition, % (test concentration not listed); 0.28% of 37,000 active; in the data active = inhibition above about 85%;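 note: human melanocyte line stably carrying TRPM1 promoter luciferase reporter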
NOMO-1 viab: STK33 inhibitor candidate reducing NOMO-1 cell viability | NOMO-1 AML viability, CellTiter-Glo luminescence, 72 h | inhibition, % (no concentration beside the values) | 7.5% of 37,000 active | AID 2330; in the data active = inhibition above about 80%
Shh pathway inh: Sonic Hedgehog pathway inhibition. inhibition, % (test concentration not listed). AID 2313. Shh-LIGHT2 Gli-luciferase reporter, 30 h. 2.1% of 22,000 active;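 active = mean inhibition across valid replicates above about 65%, limit read from the data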;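 note: pathway switched on by Shh-conditioned medium diluted 1 in 25 in low serum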
Starred values were filed as active, the others as inactive; u = inconclusive; x = no result given. Shown are actives, neighbours in structure and some others; about 7.8% of the full set was active somewhere.

SMILES	MITF inhib	NOMO-1 viab	Shh pathway inh
C[C@@H]1CN([C@H](C)CO)C(=O)Cc2cc(NC(=O)Nc3ccc(F)cc3)ccc2O[C@@H]1CN(C)Cc1ccccc1	2.1	51.5	13.4
COc1ccc(OC)c(NC(=O)CSc2nc(-c3ccccc3)nc3c2COC(C)(C)C3)c1	10.1	39.4	x
COc1ccc(CN(C)C[C@@H]2Oc3ccc(NS(=O)(=O)c4cccs4)cc3C(=O)N([C@H](C)CO)C[C@@H]2C)cc1	-5.2	10.1	18.4
CC[C@H](C)C(=O)O[C@H]1CCC=C2C=C[C@H](C)C(CCC3C[C@@H](O)CC(=O)O3)[C@H]21 (stereo partly specified)	-89.8	47.4	12.8
COc1ccc(CNCCSc2nnnn2C)cc1	-11.7	9.0	x
C[C@H]1CN([C@@H](C)CO)C(=O)c2cc(NC(=O)Nc3ccc(C(F)(F)F)cc3)ccc2O[C@H]1CN(C)Cc1ccc(Cl)c(Cl)c1	34.7	106.9*	40.7
COc1cccc(C=C2C(=O)c3ccccc3C2=O)c1OC(C)C	9.1	104.5*	6.0
CCOC(=O)c1ccc(NC(=O)C2C3CCC(C3=C(C)C)C2C(=O)O)cc1 (stereo unspecified)	3.4	14.4	x
Cc1ccc(S(=O)(=O)N(C)C[C@H]2Oc3c(NC(=O)CCCCCC(=O)Nc4ccccc4N)cccc3C(=O)N([C@H](C)CO)C[C@@H]2C)cc1	0.7	u	x
Cc1c(C(N)=O)sc2ncn(CC(=O)Nc3cc(Cl)ccc3Cl)c(=O)c12	-12.3	-1.3	x
C[C@@H]1CN([C@H](C)CO)C(=O)Cc2cc(NC(=O)Nc3ccc4c(c3)OCO4)ccc2O[C@H]1CN(C)Cc1ccc(Oc2ccccc2)cc1	10.1	116.7*	u
C[C@H]1CN([C@@H](C)CO)C(=O)Cc2cc(N(C)C)ccc2O[C@H]1CN(C)Cc1ccc(Cl)c(Cl)c1	-19.2	-0.6	28.5
COc1ccc(Nc2nc(NC(C)(C)C)nc(OC)n2)c(OC)c1	13.8	-8.2	x
C[C@@H]1CN([C@H](C)CO)C(=O)c2cccc(NC(=O)CCCCCC(=O)Nc3ccccc3N)c2O[C@@H]1CN(C)Cc1ccc(Cl)c(Cl)c1	31.2	134.2*	x
Cc1cc(C(=O)Nc2cccc3c2O[C@@H](CN(C)Cc2ccc(C(=O)Nc4ccccc4N)cc2)[C@@H](C)CN([C@H](C)CO)C3=O)n(C)n1	-13.0	u	x
Cc1ccc(S(=O)(=O)N(C)C[C@H]2Oc3c(NC(=O)c4ccc(-c5nccs5)cc4)cccc3C(=O)N([C@@H](C)CO)C[C@H]2C)cc1	13.1	5.8	1.5
Cc1ccc(S(=O)(=O)N(C)C[C@@H]2Oc3ccc(NC(=O)Nc4ccc(C(F)(F)F)cc4)cc3C(=O)N([C@@H](C)CO)C[C@@H]2C)cc1	15.0	83.1*	x
C[C@H](CO)N1C[C@H](C)[C@H](CN(C)Cc2ccc(Cl)c(Cl)c2)Oc2ccc(NC(=O)Nc3ccc4c(c3)OCO4)cc2C1=O	27.9	88.3*	19.1
COc1ccccc1NC(=O)c1c(NC(=O)c2ccco2)sc(C)c1C	-72.4	44.6	x
C[C@H]1CN([C@@H](C)CO)C(=O)c2cccc(NC(=O)CCCCCC(=O)Nc3ccccc3N)c2O[C@@H]1CN(C)Cc1ccc(-c2ccccc2)cc1	25.5	134.4*	x
CCOC(=O)CC(Sc1ccccc1N)c1cc(OC)c(OC)c(OC)c1 (stereo unspecified)	-2.2	-13.0	8.8
C[C@H]1CN([C@@H](C)CO)C(=O)c2cccc(NS(C)(=O)=O)c2O[C@H]1CN(C)Cc1ccc(C(=O)Nc2ccccc2N)cc1	-12.6	45.0	x
Oc1ccc2oc3c(c2c1/C=N/N1CCCCC1)CCCC3	18.9	11.1	-43.8
C[C@H](CO)N1C[C@H](C)[C@@H](CN(C)Cc2ccc(-c3ccccc3)cc2)Oc2ccc(NS(=O)(=O)c3ccc(Cl)cc3)cc2C1=O	1.6	61.8	27.2
O=C(COc1cccc(NC(=O)c2ccccc2Cl)c1)c1ccc(F)cc1	9.1	18.0	x
SMILES	MITF inhib	NOMO-1 viab	Shh pathway inh
C[C@H](CO)N1C[C@H](C)[C@H](CN(C)Cc2ccc(Oc3ccccc3)cc2)Oc2ccc(NC(=O)Cc3cn(C)c4ccccc34)cc2CC1=O	11.0	69.3	-4.6
CS(=O)(=O)N(CC(=O)Nc1ccc(Br)cc1F)c1ccc(Cl)c(Cl)c1	-9.0	37.3	x
COc1cc(-c2nc3ccccc3s2)cc(Br)c1OCC(=O)O	37.0	-2.4	x
CCn1c(SCC(=O)Nc2ccc(C)cc2)nnc1-c1cccnc1	26.6	0.5	x
C[C@H](CO)N1C[C@H](C)[C@@H](CN(C)Cc2ccccc2)Oc2c(NC(=O)NC3CCCCC3)cccc2C1=O	12.1	83.8*	0.1
C[C@@H]1CCCCO[C@H](CN(C)Cc2ccncc2)[C@@H](C)CN([C@H](C)CO)C(=O)c2cc(NS(=O)(=O)c3ccc(F)cc3)ccc2O1	-11.1	11.1	9.0
O=C(CN1C(=O)C2C3C=CC(C4CC34)C2C1=O)Nc1ccc(Oc2ccccc2)cc1 (stereo unspecified)	46.4	27.1	x
Cc1[nH]c2ccccc2c1/C=C/c1nc2ccccc2c(=O)n1CCCO	-1.2	4.0	x
CO[C@H]1CC(O[C@@H]2/C(C)=C/C[C@@H]3C[C@@H](C[C@]4(CC[C@H](C)[C@@H](C5CCCCC5)O4)O3)OC(=O)[C@@H]3C=C(C)/C(=N/O)[C@H]4OC/C(=C\C=C\[C@@H]2C)[C@]43O)O[C@@H](C)C1O (stereo partly specified)	3.3	10.2	-39.3
COC(=O)c1ccc(NC(=O)CN(c2ccc(C)cc2C)S(C)(=O)=O)cc1	-24.4	12.5	x
O=C(/C=C/CCc1ccccc1)CCc1ccccc1	0.8	121.3*	-3.1
COc1ccc(S(=O)(=O)Nc2ccc3c(c2)C(=O)N([C@H](C)CO)C[C@@H](C)[C@@H](CN(C)Cc2ccc(Oc4ccccc4)cc2)O3)cc1	39.5	110.6*	67.7*
c1coc(-c2nn3c(C4COc5ccccc5O4)nnc3s2)c1 (stereo unspecified)	-26.5	16.3	x
C[C@@H]1CN([C@H](C)CO)C(=O)c2cccc(NC(=O)c3ccc(-c4nccs4)cc3)c2O[C@@H]1CN(C)S(=O)(=O)c1ccccc1	-6.7	3.1	17.2
CNC(=O)CN(c1cccc(Cl)c1Cl)S(=O)(=O)c1ccccc1	-3.2	4.2	x
C[C@@H]1CN([C@H](C)CO)C(=O)Cc2cc(NC(=O)Nc3ccc(C(F)(F)F)cc3)ccc2O[C@H]1CN(C)C(=O)NC1CCCCC1	-17.8	14.4	-10.2
COC(=O)c1ccccc1NC(=O)c1ccc(NC(=O)C(C)Oc2ccc(Cl)cc2C)cc1 (stereo unspecified)	-21.9	9.3	x
C[C@@H]1CN([C@@H](C)CO)C(=O)c2cc(NC(=O)Cc3cn(C)c4ccccc34)ccc2O[C@H]1CN(C)Cc1ccc(-c2ccccc2)cc1	9.6	25.8	-7.2
C[C@@H]1CN([C@H](C)CO)C(=O)Cc2cc(NC(=O)Nc3ccc4c(c3)OCO4)ccc2O[C@@H]1CN(C)Cc1ccc(Oc2ccccc2)cc1	20.3	118.8*	32.0
COc1ccc(C(=O)CSc2nnc(-c3ccc([N+](=O)[O-])cc3)o2)cc1	-17.1	-9.2	x
COc1ccc(/C=C/C(=O)NC(C)(C)C)cc1	-60.8	-6.5	-109.9
C[C@H](CO)N1C[C@H](C)[C@@H](CN(C)Cc2ccc(Oc3ccccc3)cc2)Oc2ccc(NC(=O)Nc3cccc4ccccc34)cc2C1=O	-1.7	103.5*	11.9
O=C(CCc1ccccc1)c1c(O)cc(O)cc1O	-8.5	-8.0	3.7
C[C@@H]1CN([C@@H](C)CO)C(=O)Cc2cc(NS(=O)(=O)c3ccc(F)cc3)ccc2O[C@@H]1CN(C)CC1CCCCC1	-11.2	u	25.8
CC(NS(=O)(=O)c1ccc(Cl)cc1)C(=O)Nc1c(F)cccc1F (stereo unspecified)	-5.5	18.9	x
Cc1ccc(NC(=O)CCn2nc(-c3ccccc3)c3ccccc3c2=O)cc1	-2.2	2.6	x
COc1ccc(NC(=O)Nc2ccc3c(c2)C(=O)N([C@H](C)CO)C[C@@H](C)[C@@H](CN(C)Cc2ccc(Cl)c(Cl)c2)O3)cc1	16.5	98.3*	x
C[C@H]1CN([C@@H](C)CO)C(=O)c2cccc(NC(=O)CCCCCC(=O)Nc3ccccc3N)c2O[C@H]1CN(C)Cc1ccc(Cl)c(Cl)c1	46.7	119.9*	x
Cc1ccccc1NC(=O)CCCC(=O)O	-21.5	-13.5	x
